# Values joined by “and” are separate entries in the source; they are usually repeats but may differ in a detail not shown here. Identical values can stand only once. Out of some 5,500 compounds screened, about 2,000 (36%) were called active. Roughly 18% stayed inconclusive and do not appear here. Some of the results follow. Values without a mark were called inactive. No stated cut-off is given here; in the data, active means normalized growth mostly below about 0.91 (no sharp cut-off); inconclusive means no clear call, values can overlap the other calls; inactive means mostly above about 0.92.
# Test: chemical genetic growth profiling, strain panel (AID 1159580);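 further: tested at 20 µM; growth read once vehicle control cultures reached saturation at 30 °C; 1 = growth at the plate median or of vehicle wells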
# Details: S. cerevisiae deletion strains, growth OD
compound,measurement,setting,value
O=C1OC(c2ccc(O)cc2)(c2ccc(O)cc2)c2ccccc21,normalized growth,"locus YAL013W, strain DEP1, stronger effect = lower value",0.999
same,normalized growth,"locus YAL021C, strain ccr4, stronger effect = lower value",0.977
same,normalized growth,"locus YAL026C, strain drs2, stronger effect = lower value",0.978
same,normalized growth,"locus YAL030W, strain snc1, stronger effect = lower value",0.994
same,normalized growth,"locus YBL061C, strain skt5, stronger effect = lower value",0.984
same,normalized growth,"locus YBR009C, strain hhf1, stronger effect = lower value",0.988
same,normalized growth,"locus YBR021W, strain FUR4, stronger effect = lower value",1.01
same,normalized growth,"locus YBR023C, strain chs3, stronger effect = lower value",0.994
same,normalized growth,"locus YBR171W, strain sec66, stronger effect = lower value",0.981
same,normalized growth,"locus YBR229C, strain ROT2, stronger effect = lower value",0.997
same,normalized growth,"locus YBR231C, strain swc5, stronger effect = lower value",0.974
same,normalized growth,"locus YBR279W, strain paf1, stronger effect = lower value",0.988
same,normalized growth,"locus YCL011C, strain gbp2, stronger effect = lower value",0.968
same,normalized growth,"locus YCL016C, strain dcc1, stronger effect = lower value",1.01
same,normalized growth,"locus YCL029C, strain bik1, stronger effect = lower value",0.972
same,normalized growth,"locus YCL061C, strain MRC1, stronger effect = lower value",1
same,normalized growth,"locus YCL069W, strain vba3, stronger effect = lower value",0.969
same,normalized growth,"locus YCR088W, strain abp1, stronger effect = lower value",1
same,normalized growth,"locus YDL005C, strain med2, stronger effect = lower value",0.97
same,normalized growth,"locus YDL035C, strain GPR1, stronger effect = lower value",0.986
same,normalized growth,"locus YDL040C, strain nat1, stronger effect = lower value",0.986
same,normalized growth,"locus YDL074C, strain BRE1, stronger effect = lower value",0.98
same,normalized growth,"locus YDL101C, strain DUN1, stronger effect = lower value",0.98
same,normalized growth,"locus YDL134C, strain PPH21, stronger effect = lower value",0.989
same,normalized growth,"locus YDL185W, strain tfp1, stronger effect = lower value",0.954
same,normalized growth,"locus YDL192W, strain arf1, stronger effect = lower value",0.974
same,normalized growth,"locus YDR001C, strain nth1, stronger effect = lower value",0.965
same,normalized growth,"locus YDR069C, strain doa4, stronger effect = lower value",0.959
same,normalized growth,"locus YDR101C, strain arx1, stronger effect = lower value",0.973
same,normalized growth,"locus YDR137W, strain rgp1, stronger effect = lower value",0.976
same,normalized growth,"locus YDR150W, strain NUM1, stronger effect = lower value",1
same,normalized growth,"locus YDR159W, strain sac3, stronger effect = lower value",0.969
same,normalized growth,"locus YDR162C, strain NBP2, stronger effect = lower value",0.992
same,normalized growth,"locus YDR195W, strain ref2",0.973
same,normalized growth,"locus YDR297W, strain sur2, stronger effect = lower value",0.996
same,normalized growth,"locus YDR318W, strain mcm21, stronger effect = lower value",0.949
same,normalized growth,"locus YDR334W, strain swr1, stronger effect = lower value",0.897 (active)
same,normalized growth,"locus YDR335W, strain msn5, stronger effect = lower value",0.97
same,normalized growth,"locus YDR388W, stronger effect = lower value",0.973
same,normalized growth,"locus YDR392W, strain spt3, stronger effect = lower value",0.958
same,normalized growth,"locus YDR502C, strain sam2, stronger effect = lower value",0.96
same,normalized growth,"locus YEL003W, strain gim4, stronger effect = lower value",0.964
same,normalized growth,"locus YEL037C, strain rad23, stronger effect = lower value",0.983
same,normalized growth,"locus YEL061C, strain CIN8 (second series), stronger effect = lower value",0.962
same,normalized growth,"locus YEL061C, strain CIN8, stronger effect = lower value",0.996
same,normalized growth,"locus YER015W, strain faa2, stronger effect = lower value",0.977
same,normalized growth,"locus YER016W, strain bim1, stronger effect = lower value",0.984
same,normalized growth,"locus YER110C, stronger effect = lower value",0.971
same,normalized growth,"locus YER111C, strain swi4, stronger effect = lower value",0.995
same,normalized growth,"locus YER155C, strain BEM2 (second series), stronger effect = lower value",0.826 (active)
same,normalized growth,"locus YER155C, strain BEM2, stronger effect = lower value",0.994
same,normalized growth,"locus YER167W, strain BCK2, stronger effect = lower value",0.997
same,normalized growth,"locus YFR010W, strain ubp6, stronger effect = lower value",0.975
same,normalized growth,"locus YGL078C, strain dbp3, stronger effect = lower value",0.984
same,normalized growth,"locus YGL086W, strain mad1, stronger effect = lower value",0.992
same,normalized growth,"locus YGL167C, strain pmr1, stronger effect = lower value",0.983
same,normalized growth,"locus YGL173C, strain kem1, stronger effect = lower value",0.996
same,normalized growth,"locus YGL227W, strain vid30, stronger effect = lower value",0.987
same,normalized growth,"locus YGL240W, strain doc1, stronger effect = lower value",0.965
same,normalized growth,"locus YGL248W, strain PDE1, stronger effect = lower value",0.996
same,normalized growth,"locus YGL253W, strain hxk2, stronger effect = lower value",0.969
same,normalized growth,"locus YGR135W, strain pre9, stronger effect = lower value",0.964
same,normalized growth,"locus YGR252W, strain gcn5, stronger effect = lower value",1.03
same,normalized growth,"locus YHR013C, strain ard1, stronger effect = lower value",0.954
same,normalized growth,"locus YHR027C, strain rpn1, stronger effect = lower value",0.982
same,normalized growth,"locus YHR030C, strain SLT2, stronger effect = lower value",0.986
same,normalized growth,"locus YHR079C, strain IRE1 (second series), stronger effect = lower value",0.96
same,normalized growth,"locus YHR079C, strain IRE1, stronger effect = lower value",0.953
same,normalized growth,"locus YHR094C, strain hxt1, stronger effect = lower value",0.971
same,normalized growth,"locus YHR129C, strain ARP1, stronger effect = lower value",0.995
same,normalized growth,"locus YHR142W, strain chs7, stronger effect = lower value",0.977
same,normalized growth,"locus YHR200W, strain rpn10, stronger effect = lower value",0.967
same,normalized growth,"locus YIL066C, strain RNR3, stronger effect = lower value",0.996
same,normalized growth,"locus YIL073C, strain SPO22, stronger effect = lower value",0.844
same,normalized growth,"locus YIL125W, strain kgd1, stronger effect = lower value",0.956
same,normalized growth,"locus YIR030C, strain dcg1, stronger effect = lower value",0.985
same,normalized growth,"locus YJL092W, strain hpr5, stronger effect = lower value",0.995
same,normalized growth,"locus YJL095W, strain BCK1 (second series), stronger effect = lower value",0.977
same,normalized growth,"locus YJL095W, strain BCK1, stronger effect = lower value",1.04 and 0.981
same,normalized growth,"locus YJL115W, strain asf1, stronger effect = lower value",0.972
same,normalized growth,"locus YJL129C, strain trk1, stronger effect = lower value",0.949
same,normalized growth,"locus YJL134W, strain LCB3, stronger effect = lower value",0.988
same,normalized growth,"locus YJL154C, strain vps35, stronger effect = lower value",0.972
same,normalized growth,"locus YJL164C, strain tpk1, stronger effect = lower value",0.987
same,normalized growth,"locus YJL166W, strain qcr8, stronger effect = lower value",0.983
same,normalized growth,"locus YJL168C, strain set2, stronger effect = lower value",0.974
same,normalized growth,"locus YJL187C, strain SWE1 (second series), stronger effect = lower value",0.991

# Source: PubChem BioAssay AID1159580 (chemical genetic matrix, 2015)
